The results in this text go back to PubChem BioAssay AID588850 (Sanford-Burnham Center for Chemical Genomics, 2011).

About 3,100 (0.86%) of roughly 360,000 compounds were called active. Only a selection was taken, and actives are over-represented in it overall. Unmarked numbers belong to inactive results.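 The calls were made as follows: active = at least 50% inhibition at 5 µM, scaled per plate between neutral and stimulator controls; inactive = the rest.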

The nature of the assay: NF-kB reporter blockers in CF airway cells – cell-based, GFP fluorescence, uHTS, primary screen (AID 588850).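 Also: PAF is a Pseudomonas aeruginosa culture filtrate used as stimulus; plate controls were PAF-stimulated DMSO wells for no effect and unstimulated DMSO wells for full effect.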 As to conditions: KKLEB NF-kB-GFP reporter, PAF-induced, GFP fluorescence overnight; at 5 µM; hits give high values.
One may read the inhibition as the relative decrease from the control value, in per cent. As to `O=C(CN1CCOCC1)N1CCCc2c1c(=O)oc1ccc(OCc3ccccc3)cc21`, the inhibition was -14.3%. The result for `COc1ccccc1/C=C/C=N/n1c(-c2ccc(Cl)cc2Cl)n[nH]c1=S` reads 1.4%; that for `COc1ccccc1-n1nnnc1S(=O)(=O)Cc1ccc(Cl)cc1`, 85.9% (active).

`O=C(CCl)N(Cc1cccc([N+](=O)[O-])c1)c1cccc(Cl)c1`: the inhibition is 90.5% (active). The result for `C[C@@H]1C[C@@H]2O[C@H]2/C=C\C=C\C(=O)Cc2c(Cl)c(O)cc(O)c2C(=O)O1` reads 60.3% (active); that for `O=C(NCCCN1CCN(c2ccc(F)cc2)CC1)Nc1ccc([N+](=O)[O-])cc1`, -19.1%; that for `COC(=O)c1scc(C)c1NC(=O)CSc1ccc(Cl)cc1`, -3.3%. Then `CCCCn1ccnc1C(=O)c1cccc(S(=O)(=O)N2c3ccccc3CC2C)c1` (stereo not given), with 2.6%; and `CCN(CC)S(=O)(=O)c1ccc2[nH]c(=O)cc(C(=O)N(C)C3CCS(=O)(=O)C3)c2c1` (stereo not given), with -1.3%. Consider `O=C1C(Cl)=C(Oc2ccccc2)C(=O)c2ccccc21`, for which the inhibition is 59.1% (active).

For `CCOC(=O)c1c(NC(=O)CSc2nccc(=O)[nH]2)sc(C)c1C`, the inhibition is -8.3%. The result for `COc1ccc(NC(=O)/C(C#N)=C\c2cc(OC)c(OCc3ccc(C(=O)O)cc3)cc2Br)cc1` reads -82.3%. The result for `CC1(C(=O)O)CCN1C(=O)/C=C/c1ccccc1` (stereo not given) reads 11.9%; that for `Fc1ccc(Nc2nnns2)cc1`, -11.2%.

Take `CC(C(=O)O)n1cnc2sc3c(c2c1=O)CCCC3` (stereo not given): the inhibition was 12.1%. Then `CCN1CCC(O)(/C=C/c2ccc(C)cc2)C(C(=O)/C=C/c2ccc(C)cc2)C1` (stereo not given), with 79.8% (active); and `Cc1nc2sccn2c(=O)c1S(=O)(=O)NCCc1ccccc1`, with -12.2%. For `CC(=O)c1cccc(NC(=S)N2CCN(S(C)(=O)=O)CC2)c1`, the inhibition was -11.2%. Consider `CCOc1ccc(C(C)=O)cc1CSc1nnc(-c2ccncc2)n1CCOC`, for which the inhibition is -0.6%. As to `COc1cc(OC)cc(C(=O)Nc2ccc(-c3nc4ccccc4o3)c(O)c2)c1`, the inhibition is -44.7%. `Cn1c(C(=O)O)ccc1S(=O)(=O)N(Cc1ccccc1)Cc1ccccc1`: the inhibition was -3.7%.

On to `CN(CC(=O)Nc1ccc(Cl)c(C(F)(F)F)c1)C(=O)CCC(=O)c1ccccc1`, for which the inhibition is -0.4%. The result for `CC(C(=O)Nc1ccccc1-c1ccccc1)N1CCOCC1` (stereo not given) reads 14.5%; that for `CCN(C(=O)CSc1nnnn1-c1ccccc1OC)C1CCS(=O)(=O)C1` (stereo not given), 6%. The result for `CC1C(=O)Nc2ccccc2N1C(=O)c1c(F)cccc1F` (stereo not given) reads -2.1%.

Take `O=C1C=C(NS(=O)(=O)c2ccccc2)C(=O)c2ccccc21`: the inhibition is 72% (active). In the case of `CC(C)Cc1oc(C(=O)O)cc1CN`, the inhibition is 0.9%.

As for `Cc1cc2nc(-c3ccc(Cl)cc3)c(Cc3cccc(F)c3)n2c(C)c1Br`, the inhibition was 17.5%. Turning to `CN(C)S(=O)(=O)N1CCN(c2ccc([N+](=O)[O-])cc2)CC1`, the inhibition is 8.2%. For `CCOc1ccccc1Oc1cn[nH]c1-c1ccc(OC)cc1O`, the inhibition is 13%. The result for `COC(=O)C1=C(C)NC(=O)/C1=C/c1ccc(CNS(=O)(=O)c2ccc(C)cc2)o1` reads -6.4%; that for `Cc1cc(C)n(CC(C)NCc2c(C(=O)N3CCOCC3)nc3c(C)cccn23)n1` (stereo not given), -0.6%; that for `COC(=O)C1CCN(C(=O)COC(=O)c2cc(S(=O)(=O)N3CCOCC3)ccc2C)CC1`, 5.9%.

Consider `CC(=O)OC(C)C[N+](C)(C)C` (stereo not given), for which the inhibition is 80.7% (active).

As to `CC(=O)c1ccc(N2CCN(S(=O)(=O)c3c(C)[nH]c(=O)[nH]c3=O)CC2)cc1`, the inhibition was 13.2%. The result for `N#C/C=C1\Sc2ccccc2C(=O)N1CC(=O)N1CCN(S(=O)(=O)c2ccccc2)CC1` reads 8.2%; that for `Cc1ccccc1-c1ccc2c(c1)O[C@@H](CN(C)Cc1ccc(C(=O)O)cc1)[C@@H](C)CN([C@H](C)CO)S2(=O)=O`, 44.9%. Take `COc1ccc(CNC(=O)C(c2ccc(O)cc2)N(Cc2ccco2)C(=O)c2snc(C(N)=O)c2N)cc1` (stereo not given): the inhibition is 80.2% (active).

`O=C(Nc1ccc(F)c([N+](=O)[O-])c1)C1CCCO1` (stereo not given): the inhibition was 4.8%.

Take `Cc1cc(=O)oc2c3c(cc(OCC(=O)NCC(O)c4ccccc4)c12)OC(C)(C)CC3` (stereo not given): the inhibition was -24.9%.

In the case of `O=C(Nn1c(-c2ccc(Cl)cc2)nc2ccccc2c1=O)c1cccnc1Cl`, the inhibition was 0.4%. `COc1cc(OC)cc(C(=O)N[C@H](C(=O)Nc2nc3ccccc3[nH]2)C(C)C)c1`: the inhibition was 64.3% (active).

For the compound `CCOc1c(Nc2cccc(Cl)c2)c(=O)c1=O`, the inhibition is -0.1%. `CCOC(=O)c1ccc(-c2ccc3ncnc(N(C)Cc4sccc4C)c3c2)o1`: the inhibition is 32.3%.

In the case of `CCN(CC)CCn1c(/N=C/c2cc(Br)ccc2O)nc2ccccc21`, the inhibition was 2.3%. Then `Cc1sc2nc(CC(N)=O)[nH]c(=O)c2c1-c1ccccc1`, with -3.2%.

In the case of `COC(=O)c1cc(C(=O)N(Cc2ccccc2)c2ccccn2)cc([N+](=O)[O-])c1`, the inhibition was 5%.

With `Cc1nc(N2CCC(C)CC2)c2c(C)c(C(=O)Nc3cc(F)ccc3C)sc2n1`, the inhibition is 27.1%. Then `Cc1ccc2nc(-c3ccco3)c(Cc3cccc(Cl)c3)n2c1`, with 2.7%; and `CCCCC(=O)Nc1c2c(nn1-c1ccc([N+](=O)[O-])cc1)CS(=O)(=O)C2`, with 5.8%; and `Cc1nn(-c2ccccc2)c(Cl)c1/C=N/NC(=O)c1nn(C)cc1[N+](=O)[O-]`, with 52% (active). On to `CCOC(=O)c1ccc(S(=O)(=O)N(CCO)Cc2cc3cc(OC)c(OC)cc3[nH]c2=O)cc1`, for which the inhibition is -25.3%.

On to `O=C(N/N=C/c1ccccn1)c1cccc(NC(=O)c2ccc(Cl)cc2)c1`, for which the inhibition is 8.6%. Then `CC(=O)c1ccc(NC(=O)C(C)N(C)CC(=O)Nc2ccccc2Cl)cc1` (stereo not given), with 2.6%; and `Cc1cc(OC(=O)c2ccccc2)c([N+](=O)[O-])c(=O)[nH]1`, with 4.2%; and `C=CCN1C=C(C(=O)c2ccccc2)C(=O)CC1`, with 3.5%. The result for `COc1ccc(NC(=O)C2C3CCC(O3)C2C(=O)O)cc1OC` (stereo not given) reads -25.3%; that for `N#Cc1cccc(NC(=O)COC(=O)c2ccccc2C(=O)c2ccc(Cl)c([N+](=O)[O-])c2)c1`, 86.9% (active). Then `CN(C(=O)CC1C(=O)NCCN1Cc1ccc2ccccc2c1)C1CCOCC1` (stereo not given), with 15.4%; and `CN(CC(=O)O)S(=O)(=O)c1ccc2oc3ccccc3c2c1`, with -19.3%.
